Screens from PubChem.
MazF activator = activators of E. coli MazEF toxin-antitoxin RNase, primary screen, biochemical, fluorescence, uHTS | Endoribonuclease toxin MazF (Escherichia coli (strain K12)), P0AE70 | FAM/BHQ RNA-DNA oligo cleavage fluorescence, 5 h | activation, % at 20 µM | actives 0.32% (n = 350,000) | AID 504720, 2011; in the data active means activation above about 50%
BoNT F protease = BoNT/F light chain protease inhibitors, primary screen, biochemical, flow cytometry, MLPCN library. inhibition, % at 10 µM. actives 0.22% (n = 360,000). Multiplex microsphere protease cleavage assay. Botulinum neurotoxin type F light chain protease (Clostridium botulinum). AID 588497, 2011; in the data active means inhibition above about 35%, passing the limit was not always enough; inconclusive means no clear call, values can overlap the other calls
Autofluor counter = compound fluorescence in toxin protease inhibitor counterscreen. compound autofluorescence counterscreen, microsphere flow cytometry; stronger effect = higher value. fluorescence intensity (test concentration not listed). actives 3.1% (n = 360,000); in the data active means fluorescence intensity above about 16000; inconclusive means no clear call, values can overlap the other calls
SSB-PriA inh = inhibitors of Klebsiella pneumoniae PriA binding to SSB C-terminal tail, primary screen, biochemical, AlphaScreen; PriA–SSB C-terminal tail interaction (Klebsiella pneumoniae); AlphaScreen SSBct-PriA binding, biotinylated peptide; inhibition, % at 33 µM; actives 0.6% (n = 430,000); AID 1272365, 2023; in the data active means inhibition mostly above about 37%, no sharp cut-off; inactive means mostly below about 20%
Anthrax LF inh2 = Bacillus anthracis LF protease inhibitors, primary screen, biochemical, multiplex microsphere, MLPCN library | Lethal factor (Bacillus anthracis), P15917 | inhibition, % at 10 µM | multiplex microsphere protease cleavage assay | actives 0.12% (n = 360,000)
Target sequence (P15917 whole entry, looked up): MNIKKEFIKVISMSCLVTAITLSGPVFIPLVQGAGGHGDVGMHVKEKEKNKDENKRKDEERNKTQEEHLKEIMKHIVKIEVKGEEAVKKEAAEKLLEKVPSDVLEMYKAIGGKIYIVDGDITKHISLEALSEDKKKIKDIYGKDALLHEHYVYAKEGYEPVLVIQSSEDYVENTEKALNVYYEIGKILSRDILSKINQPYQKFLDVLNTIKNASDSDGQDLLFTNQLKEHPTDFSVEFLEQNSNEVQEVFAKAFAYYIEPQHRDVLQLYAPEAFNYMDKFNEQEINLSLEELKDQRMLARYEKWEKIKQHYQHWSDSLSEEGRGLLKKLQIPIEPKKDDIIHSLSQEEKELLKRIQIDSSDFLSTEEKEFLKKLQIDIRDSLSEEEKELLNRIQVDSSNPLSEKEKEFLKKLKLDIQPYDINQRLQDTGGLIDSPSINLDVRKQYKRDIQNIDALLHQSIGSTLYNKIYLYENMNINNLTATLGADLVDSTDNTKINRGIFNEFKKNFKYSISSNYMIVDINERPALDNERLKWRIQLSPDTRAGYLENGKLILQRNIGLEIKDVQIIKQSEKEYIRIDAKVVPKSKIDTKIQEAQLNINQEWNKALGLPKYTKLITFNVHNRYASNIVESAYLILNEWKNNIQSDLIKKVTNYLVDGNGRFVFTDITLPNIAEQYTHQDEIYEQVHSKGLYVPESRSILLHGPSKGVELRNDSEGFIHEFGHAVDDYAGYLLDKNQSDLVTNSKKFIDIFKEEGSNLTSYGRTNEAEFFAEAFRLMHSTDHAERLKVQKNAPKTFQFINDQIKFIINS
BoNT-A LC inh2 = BoNT/A light chain protease inhibitors, primary screen, biochemical, flow cytometry, MLPCN library. actives 0.17% (n = 360,000). Botulinum neurotoxin type A light chain protease (Clostridium botulinum A str. ATCC 3502). multiplex microsphere protease substrate cleavage. inhibition, % at 10 µM
Numbers stand for hits; – = inactive; ? = inconclusive; · = not tested or not shown; + = active, no number. Hits are enriched below; roughly 3.3% of the tested compounds scored in any of these assays. Unless noted, no stated cut-off is given here; in the data, active means inhibition above about 30%; inconclusive means no clear call, values can overlap the other calls; inactive means below that.

SMILES | MazF activator | BoNT F protease | Autofluor counter | SSB-PriA inh | Anthrax LF inh2 | BoNT-A LC inh2
COc1ccc(C(=O)N/N=C\c2coc3ccc(C)cc3c2=O)cc1 | 75 | – | ? | · | – | –
COc1ccc(-c2cn3cc(C)ccc3n2)cc1OC | – | – | – | – | – | –
COc1ccc(C(=O)NCCc2nnc(SCC(=O)Nc3ccccc3C(C)C)n2C)cc1 | – | – | 20025 | – | – | –
O=C(CN(Cc1cccs1)C(=O)CNS(=O)(=O)c1ccc(Cl)cc1)NCc1ccco1 | – | – | 21887 | – | – | ?
CS(=O)(=O)Nc1ccc(C(=O)NC2CCCCC2)cc1 | – | – | – | – | – | –
CCOC(=O)/C(C(N)=NCc1ccco1)=C(/O)c1ccccc1 | – | – | 23453 | · | – | –
O=C1CC(c2cccc(F)c2)SC(N(c2ccccc2)c2ccccc2)=N1 (centres undefined) | – | – | 23403 | – | – | –
CCCCCCCC(=O)N/N=C/c1ccc(Sc2cccc3cccnc23)o1 | · | · | · | + | · | ·
O=C1CC(NNC(=O)c2ccc(Br)cc2)C(=O)N1 (centres undefined) | – | 43 | – | – | – | –
Nc1c(S(=O)(=O)c2cc(Cl)ccc2Cl)c2nc3ccccc3nc2n1CCN1CCOCC1 | – | – | 24321 | – | – | ?
CC1SC(c2ccc(Cl)cc2Cl)NC1=O (centres undefined) | – | – | – | – | – | –
c1ccc(-n2ncc3c(NCc4ccccn4)ncnc32)cc1 | – | – | 24065 | – | – | –
O=C(NCc1ccco1)NC1CCN(Cc2noc(-c3ccccc3)n2)C1 (centres undefined) | · | · | · | – | · | ·
Cc1ccc(NC(=O)c2oc3ccccc3c2NC(=O)/C=C\c2ccccc2)cc1 | · | · | · | – | · | ·
O=C(NC(=S)N1CCN(c2ccc(C(F)(F)F)cc2[N+](=O)[O-])CC1)c1cccs1 | – | – | – | 51.2 | – | –
O=C1N(Cc2c(F)cccc2Cl)c2ccccc2S(=O)(=O)N1Cc1ccc(F)cc1 | · | · | · | – | · | ·
Cc1ccc(Sc2nc(-c3ccccc3)nnc2C(F)(F)F)cc1 | – | – | – | – | – | –
Cc1c(OCc2nn[nH]n2)ccc2c(-c3ccccc3)cc(=O)oc12 | – | – | – | – | – | –
COCCn1c(SCC(=O)NCc2cccs2)nnc1-c1ccc(OC)cc1 | – | – | – | – | – | –
Cc1cc(C(=O)Nc2sc3c(c2C#N)CCC(C)C3)cs1 (centres undefined) | – | – | 17096 | – | – | –
C/C(=N/Nc1ncc(C(F)(F)F)cc1Cl)c1ccncc1 | – | – | – | · | – | –
COCC(=O)Nc1ccc(S(=O)(=O)NCCc2ccccc2)cc1 | – | – | 16357 | – | – | –
CCc1nc(SCC(=O)c2ccc3c(c2)OCCO3)c2ccccc2n1 | – | – | 22675 | – | – | –
O=C(Nc1ccc(-c2ccc3nnc(-c4ccccn4)n3n2)cc1)c1ccc(Cl)nc1 | · | · | · | – | · | ·
O=C(CCc1ccccc1)Nc1ccc(NS(=O)(=O)c2ccccc2)cc1 | – | – | – | – | – | –
SMILES | MazF activator | BoNT F protease | Autofluor counter | SSB-PriA inh | Anthrax LF inh2 | BoNT-A LC inh2
CC(=O)N1N=C(c2cccs2)CC1c1cccc([N+](=O)[O-])c1 (centres undefined) | – | – | – | – | – | –
Cc1cc(C)c(C#N)c(N2CCN(Cc3ccc4c(c3)OCO4)CC2)n1 | – | ? | – | – | – | –
CC(=O)N1CCN(c2ccccc2NC(=O)COc2ccc(Br)cc2)CC1 | – | – | 23694 | – | – | –
CSc1nncn1/N=C/c1ccccc1F | – | – | 23258 | · | – | ?
O=C(COc1ccc(S(=O)(=O)NC2CCCCC2)cc1)N1CCN(c2cccc(Cl)c2)CC1 | – | – | 22384 | – | – | –
COc1cccc(C(=O)Nc2ccc3c(c2)CCCN3C(=O)C2CC2)c1OC | · | · | · | – | · | ·
O=C(NCC(F)(F)F)C1CCNCC1 | · | · | · | – | · | ·
O=C(c1sc2ccccc2c1Cl)N(Cc1ccco1)C1CCS(=O)(=O)C1 (centres undefined) | – | – | 23946 | – | – | ?
CCc1ccc(/C=C2\CN(CC)Cc3c2nc2ccccc2c3C(=O)O)cc1 | – | – | 27805 | – | – | –
Cc1ccc(C2CC2C(=O)NNC(=S)Nc2cccc(C)c2)cc1 (centres undefined) | – | – | – | – | – | –
Cc1cc(C)nc(N=C2NC(=O)CC(C(=O)O)N2c2ccc(Cl)cc2)n1 (centres undefined) | · | · | · | – | · | ·
Cc1oc2c(cc(NS(=O)(=O)c3ccc4c5c(cccc35)C(=O)N4)c3ccccc32)c1C(=O)OC(C)C | – | – | 19667 | – | – | –
COc1ccccc1N1CC(C(=O)OCC(=O)c2ccc(F)cc2)CC1=O (centres undefined) | – | – | 23806 | – | – | –
CCCCN1C(=O)/C(=C/C=C2\Oc3ccccc3N2CC)SC1=S | – | – | – | – | – | –
